Test results published in PubChem BioAssay (NCI).
This is part of a sample that, as a whole, favours compounds with a hit. Of some 79,000 tested, about 15% had one in any assay. Unmarked numbers belong to inactive results. Calls of active or inactive are those of the source. Rule as the data show it: active = growth inhibition above about 70%; inactive = the rest.

Experiments:
[1] = NCI Yeast Anticancer Drug Screen. Data for the rad50 strain (AID 155);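 also: 0% = growth of vehicle-only cultures of the same strain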; details: S. cerevisiae rad50 strain growth inhibition, stronger effect = higher value
Summary of the method: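 Cells are treated with compound, grown, and their growth is then scored against vehicle-only cultures of the same repair-deficient yeast strain.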

[2] = NCI Yeast Anticancer Drug Screen. Data for the mec2-1 strain (AID 157); details: S. cerevisiae mec2-1 strain, stronger effect = higher value
Summary of the method: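 mec2-1 yeast strain, carrying an alteration in DNA damage repair or cell cycle control, was exposed to compounds; growth inhibition was measured relative to vehicle-treated controls.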

[3] = NCI Yeast Anticancer Drug Screen. Data for the sgs1 mgt1 strain (AID 161);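 also: 0% = growth of cultures given vehicle only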; details: S. cerevisiae sgs1 mgt1 strain, stronger effect = higher value
Summary of the method: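 Compounds are added to genetically altered yeast, and growth is compared with cultures given vehicle alone to give percent inhibition.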

[4] = NCI Yeast Anticancer Drug Screen. Data for the cln2 rad14 strain (AID 165);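 also: 0% = growth equal to vehicle treated cultures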; details: S. cerevisiae cln2 rad14 strain, stronger effect = higher value
Summary of the method: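 Yeast carrying cln2 and rad14 alterations (cell cycle control and DNA damage repair) were exposed to compounds. Growth inhibition was measured against vehicle-treated controls.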

[5] = NCI Yeast Anticancer Drug Screen. Data for the bub3 strain (AID 167); details: S. cerevisiae bub3 mutant strain, stronger effect = higher value
Summary of the method: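 Part of a panel of yeast mutants defective in DNA damage repair or cell cycle regulation. Each strain is grown with compound, and inhibition is calculated relative to solvent-treated cultures.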

[6] = NCI Yeast Anticancer Drug Screen. Data for the mlh1 rad18 strain (AID 175); details: S. cerevisiae mlh1 rad18 strain growth inhibition, stronger effect = higher value
Summary of the method: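 Growth inhibition of the yeast strain was measured after compound exposure and expressed relative to vehicle-treated controls. The strain carries defined defects in DNA damage repair.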

[7] = at 5.0 µM (retest, dose inferred, filed as 0.5)
[8] = at 50.0 µM (retest, dose inferred, filed as 5.0)

SMILES | growth inhibition [1, 7] [%] | growth inhibition [1, 8] | growth inhibition ([1]; at 50.0 µM) | growth inhibition [2, 7] [%] | growth inhibition [2, 8] | growth inhibition ([2]; at 50.0 µM) | growth inhibition [3, 7] [%] | growth inhibition [3, 8] | growth inhibition ([3]; at 50.0 µM) | growth inhibition [4, 7] [%] | growth inhibition [4, 8] | growth inhibition ([4]; at 50.0 µM) | growth inhibition [5, 7] [%] | growth inhibition [5, 8] | growth inhibition ([5]; at 50.0 µM) | growth inhibition [6, 7] [%] | growth inhibition [6, 8] | growth inhibition ([6]; at 50.0 µM)
O=[N+]([O-])C1C(c2ccccc2)CC=CC1N1CCCC1 (configuration not stated) | 2 | 97% (active) | 98.5% (active) | 15 | 95% (active) | 98% (active) | 17 | 97% (active) | 98% (active) | -2 | 85% (active) | 93.9% (active) | -3 | 95% (active) | 97.3% (active) | 7 | 98% (active) | 98.2% (active)
O=[N+]([O-])c1ccc(-[n+]2ccc3ccccc3c2)c([N+](=O)[O-])c1 | 14 | 78% (active) | 72.4% (active) | 8 | 80% (active) | 52.3% | 11 | 79% (active) | 82.4% (active) | 10 | 61% | 37.4% | 6 | 59% | 78% (active) | 40 | 90% (active) | 81.6% (active)
C/C(=N/O)c1cc([N+](=O)[O-])c(O)cc1O | -27 | 70% (active) | 86.7% (active) | -10 | 76% (active) | 84.9% (active) | -15 | 80% (active) | 89.2% (active) | -6 | 44% | 61.1% | -35 | 76% (active) | 86.5% (active) | -16 | 80% (active) | 85.8% (active)
CN(C)c1ccc(C(c2cc3c(cc2O)OCO3)N2CCCCC2)cc1 (configuration not stated) | 3 | 86% (active) | 99.3% (active) | -4 | 98% (active) | 99.5% (active) | 8 | 88% (active) | 99.5% (active) | -1 | 70% (active) | 98.3% (active) | -5 | 97% (active) | 99.3% (active) | -8 | 97% (active) | 99.3% (active)
CCC(c1ccc(O)cc1)C(CC)c1ccc(O)c(O)c1 (configuration not stated) | 16 | 98% (active) | 99.6% (active) | 12 | 99% (active) | 99.5% (active) | 13 | 99% (active) | 99.5% (active) | -2 | 99% (active) | 99.4% (active) | 10 | 98% (active) | 99.5% (active) | 12 | 97% (active) | 99.5% (active)
Cc1ccccc1[P+](C)(c1ccccc1C)c1ccccc1C | 56 | 85% (active) | 81% (active) | 18 | 78% (active) | 69.7% | 31 | 89% (active) | 82.2% (active) | 2 | 48% | 29.1% | 27 | 85% (active) | 82.8% (active) | 34 | 84% (active) | 71.8% (active)
Cn1c2ccccc2c2nnc(N/N=C/c3ccccn3)nc21 | 26 | 98% (active) | 94.4% (active) | 21 | 97% (active) | 96.5% (active) | 23 | 98% (active) | 96.9% (active) | 8 | 97% (active) | 96.2% (active) | 13 | 99% (active) | 96.2% (active) | 22 | 98% (active) | 96.4% (active)
CCCCCCn1c(SCC)c2ccccc2c1-c1nc(F)nc(F)n1 | -14 | 5% | 89.1% (active) | -40 | -10% | 92.8% (active) | -15 | 10% | 90.2% (active) | 14 | 52% | 88.7% (active) | 24 | 36% | 88.5% (active) | 10 | 34% | 87.9% (active)
COc1ccc(-c2c(C#N)c(-c3ccc(C)cc3)n(NS(=O)(=O)c3ccc(C)cc3)c(=O)c2C#N)cc1 | -2 | 55% | 71.3% (active) | -2 | 70% (active) | 68.7% | -3 | 44% | 84.7% (active) | -5 | 68% | 64.1% | 4 | 65% | 79.4% (active) | -2 | 62% | 83.6% (active)
